From PubChem
DPM-DC inhibit – S. pneumoniae DPM-DC inhibitors, primary screen, biochemical, PK/LDH-coupled NADH fluorescence. diphosphomevalonate decarboxylase (Streptococcus pneumoniae D39). purified DPM-DC. calls only at 10 µM. actives 0.49% (n = 65,000). AID 556, 2006;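 active means the 320 compounds with the highest percent inhibition in the single-dose primary screen, excluding strongly autofluorescent ones, cut at about 32% in these data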;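 further: kinetic rate of NADH fluorescence loss reporting ADP formed by the decarboxylase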
MK inhibit – S. pneumoniae MK inhibitors, primary screen, biochemical, PK/LDH-coupled NADH absorbance | AID 555, 2006 | purified MK, PK/LDH-coupled NADH absorbance 340 nm | actives 0.48% (n = 65,000) | inhibition, % at 10 µM | mevalonate kinase [Streptococcus pneumoniae D39];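 active means ranked among the strongest by inhibition in the single 10 µM screen, a fixed top-ranked set picked for dose follow-up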
NADH coupling – inhibitors of PK/LDH coupling enzymes, profiling panel, artefact control, biochemical, MLSMR library; coupled PK/LDH NADH assays, four targets; IC50, µM (top dose mostly 10 µM), without a hit: at the top dose inhibition; actives 0.02% (n = 65,000);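 active means single-dose screening hits from any of four coupled enzyme assays that gave an IC50 when retested across doses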;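 further: the DPM-DC format reads NADH fluorescence rather than 340 nm absorbance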
Autofluor 339 – intrinsic fluorescence of library compounds, ex339/em460 – biochemical, MLSMR library, data from DPM-DC assay, artefact control, profiling panel | compound autofluorescence, ex339/em460 nm, NADH buffer; hits give high values; 1 = no-compound wells, NADH background | fluorescence fold increase at 10 µM | actives 5.5% (n = 65,000) | AID 709, 2007;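 active means at 10 µM, mean starting fluorescence two-fold or more over control wells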;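 further: signal is the first read of a kinetic run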
PMK inhibit – S. pneumoniae PMK inhibitors, primary screen, biochemical, mevalonate pathway, pilot trial included; phosphomevalonate kinase (Streptococcus pneumoniae D39); purified PMK, PK/LDH-coupled NADH absorbance 340 nm; actives 0.49% (n = 65,000); inhibition, % at 10 µM;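 active means top-ranked compounds by inhibition in the single 10 µM screen, taking a fixed number of the strongest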;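 further: 0% = full reaction with DMSO carrier and 100% = background rate without enzyme reaction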
Abs 340nm – compound light absorbance at 340 nm, profiling panel, artefact control, biochemical, MLSMR library, data from PS, PMK, MK assays. compound absorbance at 340 nm, fold over control. fold change at 10 µM. 65,000 tested, under 10 active. AID 708, 2007;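 active means at 10 µM dose, initial 340 nm absorbance at least 2 fold that of control wells; inactive means change under 2 fold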;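 further: initial absorbance extrapolated from kinetic A340 decline of NADH oxidation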
* = called active by the depositor; i = inactive; x = no result shown; + = active, no number. The list is not random: actives were taken first. Their share in the collection is about 6.8%.

SMILES | DPM-DC inhibit | MK inhibit | NADH coupling | Autofluor 339 | PMK inhibit | Abs 340nm
CCn1nc(-c2cccs2)nc2c(=O)n(C)c(=O)nc1-2 | + | 63* | 8.4µM* | 0.06 | 11 | 0.5
COc1cc2[nH]c(=O)n(-c3ccccc3)c(=O)c2cc1OC | x | 2 | 1% | 2.1* | 0 | 1.1
CCCCCCn1c(N)c(C(=O)NCCN2CCOCC2)c2nc3ccccc3nc21 | x | 12 | 8% | 3.9* | 4 | 0.99
COCCCn1c(N)c(C(=O)NCCC(C)C)c2nc3ccccc3nc21 | x | 6 | 8% | 3.7* | 9 | 1
COC(=O)C(C)Oc1cc(C)cc2oc(=O)c3c(c12)CCC3 (centres undefined) | x | 6 | 7% | 3.8* | 7 | 0.99
CCCCCn1c(N)c(C(=O)NCCN2CCOCC2)c2nc3ccccc3nc21 | x | 4 | 6% | 2.1* | 7 | 1.1
O=C(c1ccc2nc3ccc(Cl)cc3c(=O)n2c1)N1CCC2(CC1)OCCO2 | x | 0 | 3% | 3.3* | 7 | 1.1
CNP(=S)(NC)OCCOc1ccc(OC)cc1 | i | 8 | 3% | 1.1 | 1 | 1
O=C(c1ccc2nc(-c3ccco3)c(-c3ccco3)nc2c1)N1CCC2(CC1)OCCO2 | i | 12 | 5% | 1.8 | 9 | 1
COc1ccccc1N1CCN(Cc2ccccc2Cl)CC1 | i | 49* | 16% | 1.1 | 0 | 1.1
c1ccc2c(CN3CCN(C4CCCCC4)CC3)c[nH]c2c1 | i | 9 | 3% | 1.2 | 0 | 1
COc1cc2[nH]c(=O)n(-c3cccc(Cl)c3)c(=O)c2cc1OC | i | 1 | 2% | 1.6 | 0 | 1.1
CN1CCN(c2ccc(C(N)=O)cc2N)CC1 | i | 8 | 5% | 1.2 | 6 | 0.98
CCCn1nc2ccccc2c1P(=O)(N1CCOCC1)N1CCOCC1 | i | 2 | 5% | 1.1 | 14 | 0.98
O=P(OCC(F)(F)C(F)F)(N1CCOCC1)N1CCOCC1 | i | 14 | 10% | 1 | 14 | 0.97
COC(=O)C(C)Oc1cc(C)cc2oc(=O)c3c(c12)CCCC3 (centres undefined) | x | 6 | 7% | 3.7* | 8 | 1
CC(=O)N1CCC2(CC1)CC(=O)c1cc(OCC(=O)N3CCN(C)CC3)ccc1O2 | x | 0 | 5% | 5.1* | 9 | 1
CC(=O)[C@@]1(O)CC[C@H]2[C@@H]3CC=C4C[C@@H](O)CC[C@]4(C)[C@H]3CC[C@@]21C | i | 1 | 2% | 1 | 5 | 0.97
O=C1C2CCCN2C(c2ccccc2)N1c1ccccn1 (centres undefined) | i | 0 | 2% | 1.1 | 6 | 1
CCCCP(=O)(O)c1ccccc1 | i | 5 | 4% | 1.1 | 7 | 1
N=C1C(c2ccccc2)=C(O)CN1Cc1ccco1 | i | 0 | 3% | 1 | 8 | 1
COc1ccc(CCN(C)Cc2c(F)cccc2F)cc1OC | i | 11 | 4% | 1.1 | 0 | 1
O=C(Cn1c(=O)c(C(F)(F)F)nc2ccccc21)N1CCC2(CC1)OCCO2 | i | 0 | 12% | 2* | 15 | 1.1
CC1=CC(=O)C2=C(C)CC(O)C3C(C)C(=O)OC3C12 (centres undefined) | i | 8 | 3% | 1.1 | 2 | 0.99
CCC(=NCCCN(C)C)c1c(O)n(-c2ccc(OC)cc2)c(=O)[nH]c1=O | i | 11 | 11% | 1.1 | 14 | 1
SMILES | DPM-DC inhibit | MK inhibit | NADH coupling | Autofluor 339 | PMK inhibit | Abs 340nm
CC(C)CCn1c(N)c(C(=O)OCC2CCCO2)c2nc3ccccc3nc21 (centres undefined) | x | 2 | 2% | 4* | 1 | 1.1
CCOC(=O)C(C)Oc1cc(C)cc2oc(=O)c3c(c12)CCCC3 (centres undefined) | x | 7 | 4% | 2.1* | 0 | 1
O=C(O)C1CN2CCC1CC2 (centres undefined) | i | 9 | 7% | 1.1 | 11 | 1
COCCOC(=O)c1c(N)n(Cc2ccccc2)c2nc3ccccc3nc12 | x | 10 | 11% | 3.9* | 12 | 1.1
CCCCCCOC(=O)c1ccccc1N | x | 4 | 4% | 2.1* | 4 | 1.1
CC(C)OCCCNC(=O)c1c(N)n(CC2CCCO2)c2nc3ccccc3nc12 (centres undefined) | x | 0 | 1% | 3* | 0 | 1
CC(C)(C)c1nc(N2CCN(C(=O)c3ccco3)CC2)c2nnn(Cc3ccccc3Cl)c2n1 | i | 4 | 5% | 1.1 | 11 | 1
COc1ccccc1N1CCN(Cc2ccccc2F)CC1 | i | 51* | 17% | 1 | 0 | 1.1
Cc1cc(N2C(=O)C3CCCN3C2c2sccc2C)no1 (centres undefined) | i | 4 | 6% | 1.1 | 13 | 1
c1ccc2c(CN3CCCCCCC3)c[nH]c2c1 | i | 48* | 20% | 1.1 | 12 | 1.1
COC(=O)c1cc(COc2cc(C)cc3oc(=O)c4c(c23)CCC4)c(C)o1 | i | 7 | 4% | 1.7 | 0 | 1
CCCCOCCCn1c(N)c(C(=O)OCCOC)c2nc3ccccc3nc21 | x | 12 | 9% | 2.3* | 5 | 1.1
Nc1c(C(=O)NCc2ccco2)c2nc3ccccc3nc2n1Cc1ccc(F)cc1 | x | 4 | 4% | 2.2* | 3 | 1.1
CCCCn1c(=O)c(C(=O)Nc2nc3ccccc3[nH]2)c(O)c2ccccc21 | i | 14 | 10% | 1.7 | 9 | 1.1
Cc1cccnc1NC1=NCC(C)S1 (centres undefined) | i | 0 | 2% | 1.1 | 5 | 1.1
COc1cc(C2SCC(=O)Nc3c2c(=O)[nH]n3C2CCCCCC2)cc(OC)c1OC (centres undefined) | i | 7 | 2% | 1.1 | 0 | 1
CC(=NCC1CCCO1)c1c(O)n(Cc2ccccc2)c(=O)[nH]c1=O (centres undefined) | i | 2 | 3% | 1.1 | 8 | 1
Cc1cc(OCC(=O)OC(C)C)c2c3c(c(=O)oc2c1)CCCC3 | i | 0 | 1% | 1.6 | 0 | 1
O=C(Cn1ncc2ccsc2c1=O)N1CCC2(CC1)OCCO2 | i | 3 | 1% | 1.1 | 0 | 1
COc1ccc(Cn2c(N)c(C(=O)NCc3ccco3)c3nc4ccccc4nc32)cc1 | x | 0 | 1% | 4.9* | 2 | 1.1
CCCCn1c(N)c(C(=O)OCC2CCCO2)c2nc3ccccc3nc21 (centres undefined) | x | 0 | 7% | 3.9* | 13 | 1.1
CCCNC(=O)c1c(N)n(CC2CCCO2)c2nc3ccccc3nc12 (centres undefined) | x | 3 | 3% | 3.9* | 3 | 1
